Assay outcomes (PubChem)
An excerpt weighted towards active compounds, which were near 11% of everything screened.
VDR inh – blocks the human vitamin D receptor. VDR-SRC2-3 peptide fluorescence polarization, 2 h. 400,000 compounds, 0.93% hits. P11473. Potency, µM, usual class: inhibitors
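VDR–SRC2-3 interaction, FP format. Cmpds 23 nl via pintool, brief spin, 2 h ambient incubation.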
G9a inh-1 – blocks human histone lysine methyltransferase G9a; Q96KQ7; G9a H3K9 monomethylation, AlphaScreen, 2 h; Potency, µM (series often up to 102 µM), most hits filed as inhibitors; 350,000 compounds, 8.8% hits; also: nearly all actives have a fitted effect of over 75% in size
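Methyltransferase reactions run at room temperature for 2 h (20 nM enzyme, 500 nM biotin-H3K9 peptide, 20 uM SAM) after a 15 min compound preincubation; product detected by AlphaScreen beads and anti-H3K9me1 antibody.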
HP1b chromo inh – HP1-beta chromodomain-methylated histone interaction inhibition. Potency, µM (series often up to 114 µM), hits mostly inhibitors. AlphaScreen HP1-beta / biotin-H3K9me3 peptide binding. 390,000 compounds, 0.56% hits. AID 540317. P83916; also: nearly all actives have a fitted effect of over 70% in size
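HP1-beta protein (50 nM final) preincubated 30 min at room temperature with biotinylated H3(1-18)K9me3 peptide (50 nM) in PBS pH 7.4, 0.01% Tween-20, then compound added for 30 min. AlphaScreen streptavidin donor/nickel chelate acceptor beads (10 ug/mL final), 30 min dark, luminescence read.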
JMJD2A Tudor – inhibitors of human JMJD2A Tudor domain | 390,000 compounds, 4.4% hits | Potency, µM (series often up to 114 µM), hits mostly inhibitors | O75164 | AID 504339 | AlphaScreen JMJD2A-Tudor / H3K4me3 peptide binding; also: nearly all actives have a fitted effect of over 50% in size
BAZ2B inh – inhibitors of human BAZ2B bromodomain. AlphaScreen BAZ2B-H3K14Ac peptide displacement. Potency, µM (titrated, usually from 114 µM), usual class: inhibitors. 360,000 compounds, 4.4% hits. AID 504333; also: nearly all actives have a fitted effect of over 60% in size
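In this displacement format the biotinylated H3(5-23) peptide acetylated at Lys14 serves as ligand at 50 nM, with BAZ2B at 50 nM in PBS pH 7.4 containing 0.01% Tween-20. Donor and acceptor beads are 10 ug/mL final.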
PLK1 PBD block – blocks phosphopeptide binding to human PLK1 polo-box domain. Plk1 PBD binding of FITC phosphopeptide, fluorescence polarization. Potency, µM, actives largely listed as inhibitors. 360,000 compounds, 2.8% hits. P53350. AID 720504; also: series mostly up to about 57 µM; nearly all actives have a fitted effect of over 65% in size
Target sequence (P53350 whole entry, looked up, the tested form may be a part): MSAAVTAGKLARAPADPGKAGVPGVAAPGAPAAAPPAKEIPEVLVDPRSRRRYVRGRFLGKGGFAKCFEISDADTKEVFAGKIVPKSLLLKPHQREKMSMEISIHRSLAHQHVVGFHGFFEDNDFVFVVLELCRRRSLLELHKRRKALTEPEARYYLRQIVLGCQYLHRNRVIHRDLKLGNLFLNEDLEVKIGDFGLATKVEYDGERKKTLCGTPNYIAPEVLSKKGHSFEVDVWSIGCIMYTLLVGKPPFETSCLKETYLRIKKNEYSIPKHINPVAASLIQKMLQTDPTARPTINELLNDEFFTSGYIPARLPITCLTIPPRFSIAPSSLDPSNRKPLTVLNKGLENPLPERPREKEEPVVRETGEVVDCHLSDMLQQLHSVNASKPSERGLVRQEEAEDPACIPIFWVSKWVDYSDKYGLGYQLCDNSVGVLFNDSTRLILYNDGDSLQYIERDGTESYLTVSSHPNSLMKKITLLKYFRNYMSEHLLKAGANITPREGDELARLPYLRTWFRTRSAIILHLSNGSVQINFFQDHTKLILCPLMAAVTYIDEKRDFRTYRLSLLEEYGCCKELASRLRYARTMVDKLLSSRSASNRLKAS
G9a inh-2 – inhibits human G9a histone lysine methyltransferase, hit confirmation; shares compounds with JMJD2A Tudor; G9a H3K9 monomethylation, AlphaScreen, 2 h; Potency, µM, most hits filed as inhibitors; 370 compounds, 89% hits; AID 588344; also: nearly all actives have a fitted effect of over 65% in size
RGS4 inh – confirmation of human RGS4 inhibitors | shares compounds with JMJD2A Tudor | RGS4 GAP activity, Transcreener GDP fluorescence polarization | Potency, µM, most hits filed as inhibitors | 25 compounds, 80% hits
A number is an active result; [ ] = remark or other dose. Calls follow the shape of the dose curve; as a rule, active = well fitted curve in the direction sought with a large enough effect; inconclusive = small, poorly fitted or top-dose-only effect, or another doubt; inactive = no such curve, though single readings can be large; an effect the other way counts as inactive or inconclusive.

Results for O=c1c2c3c(sc2nc(NCCO)n1-c1ccccc1)CCCC3 ?
VDR inh: inactive; G9a inh-1: inactive; HP1b chromo inh: inactive; JMJD2A Tudor: inactive; BAZ2B inh: inactive; PLK1 PBD block: inactive

What do the screens show for `O=C(CNC(=O)OCc1ccccc1)Nc1ccc(F)cc1`?
VDR inh: inactive; G9a inh-1: inconclusive; HP1b chromo inh: inactive; JMJD2A Tudor: inconclusive; BAZ2B inh: inactive; PLK1 PBD block: inactive; G9a inh-2: inconclusive

Results for CCNCCC(CCC(C)C)c1ccc2c(c1)OCO2 (stereo not drawn) ?
VDR inh: inactive; G9a inh-1: 1.6µM; HP1b chromo inh: inactive; JMJD2A Tudor: inconclusive; BAZ2B inh: 79µM; PLK1 PBD block: inactive; G9a inh-2: 11

How did CCN(CC)c1ccc(NC(=O)c2cncc(Br)c2)cc1 do in these assays?
VDR inh: inactive; G9a inh-1: inconclusive; HP1b chromo inh: inconclusive; JMJD2A Tudor: 50µM; BAZ2B inh: 35µM; PLK1 PBD block: inactive; G9a inh-2: 3.5

What do the screens show for `CCN(CC)c1ccc(NC(=O)COC(=O)c2cccs2)cc1`?
VDR inh: inactive; G9a inh-1: 1.3µM; HP1b chromo inh: inactive; JMJD2A Tudor: inconclusive; BAZ2B inh: 45µM; PLK1 PBD block: inactive; G9a inh-2: 2.2

How did Cc1ccc(NC(=O)c2cc(S(=O)(=O)N3CCCCC3)c[nH]2)cc1C do in these assays?
VDR inh: inactive; HP1b chromo inh: inactive; JMJD2A Tudor: inactive; BAZ2B inh: inactive; PLK1 PBD block: inactive

What do the screens show for `CCn1c2ccccc2c2cc(CN3CCN(Cc4ccc(Br)cc4)CC3)ccc21`?
VDR inh: inactive; G9a inh-1: 0.89µM; HP1b chromo inh: inconclusive; JMJD2A Tudor: 4.5µM; BAZ2B inh: 25µM; G9a inh-2: 25

Results for Cc1ccccc1OCc1ccc(-c2nc(C#N)c(N3CCN(c4ccccc4)CC3)o2)o1 ?
VDR inh: inactive; G9a inh-1: inconclusive; HP1b chromo inh: inactive; JMJD2A Tudor: inactive; BAZ2B inh: inconclusive; G9a inh-2: inconclusive

Results for O=C(CCN1CCC(c2ccccc2)C1)c1ccc2c(c1)OCCO2 (stereo not drawn) ?
VDR inh: 14µM; G9a inh-1: 7.9µM; HP1b chromo inh: inactive; JMJD2A Tudor: inactive; BAZ2B inh: inconclusive; PLK1 PBD block: 6µM; G9a inh-2: 5.1

How did N#Cc1cc2c(nc1SC1CC(=O)N(c3ccccc3)C1=O)CCC2 (stereo not drawn) do in these assays?
VDR inh: inactive; G9a inh-1: inactive; HP1b chromo inh: inactive; JMJD2A Tudor: inactive; BAZ2B inh: inactive; PLK1 PBD block: inactive

What do the screens show for `COc1ccccc1C1/C(=C(/O)c2ccccc2)C(=O)C(=O)N1CC(C)C` (stereo not drawn)?
VDR inh: inactive; G9a inh-1: inconclusive; HP1b chromo inh: inactive; JMJD2A Tudor: inconclusive; BAZ2B inh: inactive; PLK1 PBD block: inactive

Results for C=CCN(C(=O)CNC(=O)c1ccco1)C(C(=O)NC1CCCCC1)c1cccnc1 (stereo not drawn) ?
VDR inh: inactive; G9a inh-1: inactive; HP1b chromo inh: inactive; JMJD2A Tudor: inactive; BAZ2B inh: inactive; PLK1 PBD block: inactive

Results for CCOC(=O)C1CCCN(CC(=O)NC2CC2)C1 (stereo not drawn) ?
VDR inh: inactive; G9a inh-1: 1.6µM; HP1b chromo inh: 18µM; JMJD2A Tudor: 5µM; BAZ2B inh: 32µM; PLK1 PBD block: inactive; G9a inh-2: 45

Results for COc1ccc(CC(=O)Nc2nc(-c3cc(OC)ccc3OC)cs2)cc1 ?
VDR inh: inactive; G9a inh-1: inconclusive; HP1b chromo inh: inactive; JMJD2A Tudor: inactive; BAZ2B inh: inactive; PLK1 PBD block: inactive

How did CCn1cnc2cc(NCc3cccc(OC)c3O)ccc21 do in these assays?
VDR inh: inactive; G9a inh-1: inconclusive; HP1b chromo inh: inactive; JMJD2A Tudor: inactive; BAZ2B inh: inconclusive; PLK1 PBD block: inactive; G9a inh-2: 0.28

Results for CC1=NN(c2ccccc2)C(=O)C1(C)C ?
VDR inh: inactive; G9a inh-1: inactive; HP1b chromo inh: inactive; JMJD2A Tudor: inactive; BAZ2B inh: inactive; PLK1 PBD block: inactive

How did CN(C)c1ccc(NC(=O)Nc2cccc(Cl)c2)cc1 do in these assays?
VDR inh: inactive; G9a inh-1: 1.1µM; HP1b chromo inh: inactive; JMJD2A Tudor: inconclusive; BAZ2B inh: 40µM; PLK1 PBD block: inactive; G9a inh-2: 1.4

What do the screens show for `COc1ccc(N2C(=O)c3ccccc3NC2(C)C)cc1`?
VDR inh: inactive; G9a inh-1: inactive; HP1b chromo inh: inactive; JMJD2A Tudor: inactive; BAZ2B inh: inactive; PLK1 PBD block: inactive

Results for CC(Nc1cccc2ccccc12)C(=O)N/N=C/c1ccc([N+](=O)[O-])cc1 (stereo not drawn) ?
VDR inh: inactive; G9a inh-1: inconclusive; HP1b chromo inh: inconclusive; JMJD2A Tudor: inconclusive; BAZ2B inh: inconclusive; PLK1 PBD block: inactive

How did O=C(CSc1ncn(-c2ccccc2)n1)Nc1nc2ccccc2s1 do in these assays?
VDR inh: inactive; G9a inh-1: inconclusive; HP1b chromo inh: inactive; JMJD2A Tudor: 45µM; BAZ2B inh: inactive; PLK1 PBD block: inactive; G9a inh-2: 3.6

What do the screens show for `CCn1c(SCC(=O)N2CCCC2)nnc1-c1ccc(N)cc1`?
VDR inh: inactive; G9a inh-1: 1.1µM; HP1b chromo inh: inactive; JMJD2A Tudor: inactive[11.4 µM]; BAZ2B inh: inactive; PLK1 PBD block: inactive; G9a inh-2: 1.6

How did O=C(CSc1cccc[n+]1[O-])Nc1ccccc1Oc1ccccc1 do in these assays?
VDR inh: inconclusive; G9a inh-1: 2µM; HP1b chromo inh: inconclusive; JMJD2A Tudor: 50µM; BAZ2B inh: inactive; PLK1 PBD block: 30µM; G9a inh-2: 2

How did COc1cccc(CNc2ccc(N3CCC(C)CC3)cc2)c1OC do in these assays?
VDR inh: inconclusive; G9a inh-1: inconclusive; HP1b chromo inh: inactive; JMJD2A Tudor: 20µM; BAZ2B inh: 40µM; PLK1 PBD block: inactive; G9a inh-2: 2

Results for O=C(CN(c1ccccc1F)S(=O)(=O)c1ccccc1)N1CCCCCC1 ?
VDR inh: inactive; G9a inh-1: inactive; HP1b chromo inh: inactive; JMJD2A Tudor: inactive; BAZ2B inh: inactive; PLK1 PBD block: inactive

How did Cc1ccc(-c2nc3cccc(C)n3c2Nc2ccc(F)cc2)o1 do in these assays?
VDR inh: inactive; HP1b chromo inh: inconclusive; JMJD2A Tudor: 56µM; RGS4 inh: 19

Results for Cc1nn(C(=O)c2ccccc2F)c(C)c1S(=O)(=O)N1CCOCC1 ?
VDR inh: inactive; G9a inh-1: inconclusive; HP1b chromo inh: inactive; JMJD2A Tudor: inactive; BAZ2B inh: inactive

How did CCOc1c(Cl)cc(CNc2ccc(N3CCCC3)cc2)cc1OC do in these assays?
VDR inh: 14µM; G9a inh-1: 2.8µM; HP1b chromo inh: 45µM; JMJD2A Tudor: 14µM; BAZ2B inh: 20µM; PLK1 PBD block: inconclusive; G9a inh-2: 6.3
